# Where “and” joins values, the source holds several entries; their conditions need not be identical. Equal values may be shown once. Inconclusive results are not listed. Calls of active or inactive are those of the source. How the source made its calls, unless noted: active means hit-call score of the fitted dose curve at least 0.9, where 1 is the maximum; inactive means score below 0.9.
# Columns and labels:
# [1] = biological target: human Thyroid Receptor Alpha (TRa), THRA (gene 7067) (UniProt P10827); assay: NVS_NR_hTRa_Antagonist: NovaScreen (NVS) Nuclear Receptor Binding Assay for human Thyroid Receptor Alpha Antagonism (TRa) (AID 2283362; active means hit-call score of the fitted dose curve at least 0.9, where 1 is the maximum;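 further: activity is loss of signal relative to DMSO baseline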)
# In short: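 Cell-free binding assay on extracted receptor protein, read 1 h after chemical dosing by AlphaLISA chemiluminescence; loss of signal relative to DMSO baseline marks antagonism. Primary screen ran in duplicate at 25 uM, with concentration series for actives.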
# [2] = biological target: Androgen Receptor/SRC-1 Co-activator, AR (gene 367) (UniProt P10275); assay: OT_AR_ARSRC1_0960: Odyssey Thera (OT) 16-hour HEK293T Protein-Complementation Assay for Androgen Receptor/SRC-1 Co-activator (AID 2283353; active means hit-call score of the fitted dose curve at least 0.9, where 1 is the maximum;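 further: actives raise the signal above DMSO so potency reflects increased AR and SRC-1 complex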)
# In short: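 Stable HEK293T line carries AR and SRC-1 each linked to a Venus fragment; chemicals are applied for 16 h, cells imaged at two wavelengths, and the 488 nm nucleus/cytoplasm ratio is taken as the signal, rising relative to DMSO.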
# [3] = biological target: Androgen Receptor/SRC-1 Co-activator, AR (gene 367) (UniProt P10275); assay: OT_AR_ARSRC1_0480: Odyssey Thera (OT) 8-hour HEK293T Protein-Complementation Assay for Androgen Receptor/SRC-1 Co-activator (AID 2283354; active means hit-call score of the fitted dose curve at least 0.9, where 1 is the maximum;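 further: hits raise the complementation signal above DMSO so AC50 marks enhancers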)
# In short: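 After 8 h dosing, stably expressing HEK293T cells with split-Venus AR/SRC-1 fusions were imaged (488, 635nm). The 488nm N/C ratio per image gave the endpoint, analysed in the positive direction against DMSO.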
# [4] = biological target: Agonist Androgen Response Element (ARE), AR (gene 367) (UniProt P10275); assay: OT_AR_ARELUC_AG_1440: Odyssey Thera (OT) 24-hour CHO-K1 Luciferase Assay for Agonist Androgen Response Element (ARE) (AID 2283379; active means hit-call score of the fitted dose curve at least 0.9, where 1 is the maximum)
# In short: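 Luminescence increase above DMSO, read after a 24 h compound treatment of CHO-K1 cells expressing an androgen response element luciferase reporter, gives the single primary endpoint; concentration-response fitting used the positive direction.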
# AR (gene 367) = AR (gene 367) (UniProt P10275); assay: ACEA_AR_antagonist_80hr: ACEA Biosciences xCELLigence Real-Time Cell Analysis on Androgen Receptor Antagonism for Proliferation (AID 2283787; active means hit-call score of the fitted dose curve at least 0.9, where 1 is the maximum;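 further: 22Rv1 human prostate cancer cells with growth followed by electrical impedance; hits lower the impedance growth signal relative to DMSO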)
# In short: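 Using 22Rv1 cells held in assay medium, we dosed compounds (100 uM maximum final, 1:4 serial, eight points, 0.5% DMSO at top) and recorded cell-electrode impedance; the 80 hr timepoint was analyzed against DMSO.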
# [5] = biological target: Nucleoli Translocation, AR (gene 367) (UniProt P10275); assay: UPITT_HCI_U2OS_AR_TIF2_Nucleoli_Agonist: University of Pittsburgh U2OS Androgen Receptor-Transcriptional Intermediary Factor 2 (AR-TIF2) Agonism High Content Imaging Assay for Nucleoli Translocation (AID 2283998; active means hit-call score of the fitted dose curve at least 0.9, where 1 is the maximum)
# In short: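 Cells express human AR fused to red fluorescent protein and TIF2 fused to GFP. Red fluorescence in the nucleolar region was quantified by high-content imaging and fitted as gain-of-signal against a DMSO baseline. Compounds were tested at 0.195 to 50 uM final (0.5% DMSO).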
# [6] = biological target: Ratio of Nucleoli Translocation and Cytoplasm, AR (gene 367) (UniProt P10275); assay: UPITT_HCI_U2OS_AR_TIF2_Nucleoli_Cytoplasm_Ratio_Antagonist: University of Pittsburgh U2OS Androgen Receptor-Transcriptional Intermediary Factor 2 (AR-TIF2) Antagonism High Content Imaging Assay for Ratio of Nucleoli Translocation and Cytoplasm (AID 2283999; active means hit-call score of the fitted dose curve at least 0.9, where 1 is the maximum;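 further: antagonists lower the DHT-driven ratio of nucleolar to cytoplasmic red signal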)
# In short: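 Compounds were added to U2OS cells carrying red-fluorescent AR and green-fluorescent TIF2, first at 20 uM, with hits confirmed in triplicate and titrated from 0.195 to 50 uM. Nucleolar versus cytoplasmic AR-RFP fluorescence was then quantified by imaging, with analysis relative to DHT.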
# [7] = biological target: Ratio of Nucleoli Translocation and Cytoplasm, AR (gene 367) (UniProt P10275); assay: UPITT_HCI_U2OS_AR_TIF2_Nucleoli_Cytoplasm_Ratio_Agonist: University of Pittsburgh U2OS Androgen Receptor-Transcriptional Intermediary Factor 2 (AR-TIF2) Agonism High Content Imaging Assay for Ratio of Nucleoli Translocation and Cytoplasm (AID 2284000; active means hit-call score of the fitted dose curve at least 0.9, where 1 is the maximum;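 further: hits raise the red nucleolar to cytoplasm ratio above vehicle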)
# In short: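 Primary screen at 20 uM final (0.2% DMSO), then triplicate confirmation and dose-response from 0.195 to 50 uM final (0.5% DMSO). Cells: U2OS with AR-RFP and TIF2-GFP. Endpoint is the nucleoli/cytoplasm red-fluorescence ratio, gain-of-signal vs DMSO.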
# [8] = biological target: Muscarinic acetylcholine receptor M2 (Homo sapiens) (UniProt P08172); assay: NVS_GPCR_hM2: NovaScreen (NVS) G Protein-Coupled Receptor Assay for human Muscarinic, M2 Receptor (AID 2283273; active means hit-call score of the fitted dose curve at least 0.9, where 1 is the maximum)
# In short: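 Radioligand competition binding, cell-free, receptor from CHO; 1 h incubation; scintillation detection. Primary testing at 25 uM in duplicate.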
# [9] = biological target: Estrogen receptor (Homo sapiens) + Estrogen receptor beta (Homo sapiens) (UniProt P03372+Q92731); assay: OT_ER_ERaERb_1440: Odyssey Thera (OT) 24-hour HEK293T Protein-Complementation Assay for Estrogen Receptor-alpha/-beta Homodimer (AID 2283356; active means hit-call score of the fitted dose curve at least 0.9, where 1 is the maximum;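 further: heteromer of ER alpha and ER beta binding domains; hits raise reporter fluorescence and both agonists and antagonists give an increase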)
# In short: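 HEK293T cells stably expressing a PCA pair of ERα LBD (aa 310-547) and ERβ LBD (aa 263-489) were dosed for 24 h. Fluorescence intensity increase versus DMSO vehicle was fitted as gain-of-signal.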
# [10] = biological target: human Matrix Metalloproteinase-9 (MMP9), MMP9 (gene 4318) (UniProt P14780); assay: NVS_ENZ_hMMP9: NovaScreen (NVS) Enzymatic Assay for human Matrix Metalloproteinase-9 (MMP9) (AID 2283190; active means hit-call score of the fitted dose curve at least 0.9, where 1 is the maximum;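 further: cell-free recombinant MMP9 protease activity read by fluorescent substrate signal; active means inhibition seen as loss of fluorescence signal versus DMSO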)
# In short: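 Cell-free fluorescence-intensity enzyme activity assay using extracted protein, read 1 h after dosing. Loss of signal versus DMSO baseline indicates inhibition; primary screen in duplicate at 25 uM, actives followed up in concentration series.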
# [11] = CEETOX_H295R_MTT_cell_viability: Viability Assessment in the CeeTox HT-H295R MTT Assay (AID 2283718)
# In short: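 H295R cells prestimulated 48 h with 10 uM forskolin, then exposed 48 h to test chemical (0.1% DMSO final). Viability by MTT (0.5 mg/ml, 4 h, 37 C), absorbance 570/650 nm; percent change versus DMSO, bidirectional fit.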
# [12] = biological target: sheep Cyclooxygenase-1 (Cox1), PTGS1 (gene 443551) (UniProt P05979); assay: NVS_ENZ_oCOX1: NovaScreen (NVS) Enzymatic Assay for sheep Cyclooxygenase-1 (Cox1) (AID 2283239; active means hit-call score of the fitted dose curve at least 0.9, where 1 is the maximum;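 further: actives reduce cyclooxygenase activity so potencies are for inhibitors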)
# In short: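 Cell-free colorimetric assay of enzyme activity in a native extract of ovine seminal vesicles. Absorbance was read 0.66 hour after compound addition. Loss of signal relative to the DMSO negative control was scored, with actives from the 25 uM duplicate primary screen retested in concentration series.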
# [13] = read-out: Interleukin-8 (IL8), CXCL8 (gene 3576); assay: BSK_BE3C_IL8: BioMAP Diversity Plus: BE3C Assay for Interleukin-8 (IL8) Biomarker Activity (AID 2284280); conditions: primary human bronchial epithelial cells
# In short: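 Measured at 24 h after treatment, IL-8 from human primary bronchial epithelial cells is determined by ELISA, and the response is modelled as increasing relative to DMSO negative control.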
# [14] = read-out: Epidermal growth factor receptor (EGFR), EGFR (gene 1956); assay: BSK_BE3C_EGFR: BioMAP Diversity Plus: BE3C Assay for Epidermal growth factor receptor (EGFR) Biomarker Activity (AID 2284281); conditions: primary human bronchial epithelial cells
# In short: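 Measured 24 h after dosing in primary human bronchial epithelial cultures, EGFR was read by ELISA; gain of signal over DMSO control defined activity.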
# KRT18 (gene 3875) = assay: BSK_BE3C_Keratin818: BioMAP Diversity Plus: BE3C Assay for Keratin 818 Biomarker Activity (AID 2284282); conditions: primary human bronchial epithelial cells
# In short: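 Keratin 8/18 levels, detected by ELISA, served as the endpoint after 24 h chemical exposure of primary human bronchial epithelial cells. Gain of signal relative to DMSO negative control defined activity.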
# [15] = read-out: Plasminogen activator inhibitor-1 (PAI1), SERPINE1 (gene 5054); assay: BSK_CASM3C_PAI1: BioMAP Diversity Plus: CASM3C Assay for Plasminogen activator inhibitor-1 (PAI1) Biomarker Activity (AID 2284284); conditions: primary human coronary artery smooth muscle cells;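 further: PAI-1 protein level measured by ELISA 24 h after dosing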
# [16] = read-out: Intercellular Adhesion Molecule 1 (ICAM1), ICAM1 (gene 3383); assay: BSK_hDFCGF_ICAM1: BioMAP Diversity Plus: hDFCGF Assay for Intercellular Adhesion Molecule 1 (ICAM1) Biomarker Activity (AID 2284287); conditions: primary human foreskin fibroblasts
# In short: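 ICAM-1 ELISA readout 24 h after dosing, DMSO as baseline, in human dermal foreskin fibroblast cultures. Cytotoxicity checked in parallel wells by SRB staining (0.1% SRB, 10% TCA fixation, 560 nm).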
# [17] = read-out: TIMP metallopeptidase inhibitor 2 (TIMP2), TIMP2 (gene 7077); assay: BSK_hDFCGF_TIMP2: BioMAP Diversity Plus: hDFCGF Assay for TIMP metallopeptidase inhibitor 2 (TIMP2) Biomarker Activity (AID 2284289); conditions: primary human foreskin fibroblasts
# In short: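 Primary human foreskin fibroblasts in the hDFCGF system, dosed for 24 h; TIMP-2 level measured by ELISA, fitted in the positive direction against DMSO; cytotoxicity checked in parallel by sulforhodamine B total protein staining.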
# [18] = read-out: Thrombomodulin, THBD (gene 7056); assay: BSK_LPS_Thrombomodulin: BioMAP Diversity Plus: LPS Assay for Thrombomodulin Biomarker Activity (AID 2284296); conditions: primary human HUVEC with PBMC
# In short: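 Thrombomodulin on the surface of LPS-activated endothelial/PBMC co-cultures was quantified by ELISA at 24 hours post-dosing, with DMSO as baseline. Parallel SRB total-protein staining flagged overt cytotoxicity.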
# Chain of Ratio of Nucleoli Translocation and Cytoplasm, AR (gene 367) (P10275 whole entry, looked up): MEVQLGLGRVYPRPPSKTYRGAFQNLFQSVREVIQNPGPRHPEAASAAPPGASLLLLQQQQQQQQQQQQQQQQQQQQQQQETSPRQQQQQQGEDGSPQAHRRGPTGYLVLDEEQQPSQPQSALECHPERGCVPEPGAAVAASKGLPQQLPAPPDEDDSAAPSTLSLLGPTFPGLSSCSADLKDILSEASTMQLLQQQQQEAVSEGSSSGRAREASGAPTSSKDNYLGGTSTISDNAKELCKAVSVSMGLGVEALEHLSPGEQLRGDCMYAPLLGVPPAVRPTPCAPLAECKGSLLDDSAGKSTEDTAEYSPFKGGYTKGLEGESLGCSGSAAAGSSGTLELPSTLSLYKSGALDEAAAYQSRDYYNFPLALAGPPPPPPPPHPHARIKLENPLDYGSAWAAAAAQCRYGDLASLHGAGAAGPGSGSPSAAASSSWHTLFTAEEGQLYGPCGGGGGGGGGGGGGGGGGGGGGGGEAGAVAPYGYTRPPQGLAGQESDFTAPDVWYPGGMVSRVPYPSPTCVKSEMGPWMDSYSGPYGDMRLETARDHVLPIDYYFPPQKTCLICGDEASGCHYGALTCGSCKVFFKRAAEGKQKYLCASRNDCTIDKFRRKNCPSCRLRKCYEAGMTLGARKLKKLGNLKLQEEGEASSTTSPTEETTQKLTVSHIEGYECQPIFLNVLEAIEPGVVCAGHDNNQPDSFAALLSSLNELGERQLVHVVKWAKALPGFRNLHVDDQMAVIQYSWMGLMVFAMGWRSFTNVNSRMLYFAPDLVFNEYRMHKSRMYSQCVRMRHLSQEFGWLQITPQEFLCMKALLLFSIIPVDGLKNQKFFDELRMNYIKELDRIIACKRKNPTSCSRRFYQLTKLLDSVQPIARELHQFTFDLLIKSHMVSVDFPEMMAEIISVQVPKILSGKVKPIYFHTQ
# Chain of AR (gene 367) (P10275 whole entry, looked up): as above
# Chain of Nucleoli Translocation, AR (gene 367) (P10275 whole entry, looked up, the tested form may be a part): as the sequence (P10275 whole entry, looked up) above
# Chain of Agonist Androgen Response Element (ARE), AR (gene 367) (P10275 whole entry, looked up): as above
# Chain of Androgen Receptor/SRC-1 Co-activator, AR (gene 367) (P10275 whole entry, looked up, the tested form may be a part): as the sequence (P10275 whole entry, looked up) above
# Chain of Estrogen receptor (Homo sapiens) + Estrogen receptor beta (Homo sapiens) (P03372 whole entry, looked up, the tested form may be a part): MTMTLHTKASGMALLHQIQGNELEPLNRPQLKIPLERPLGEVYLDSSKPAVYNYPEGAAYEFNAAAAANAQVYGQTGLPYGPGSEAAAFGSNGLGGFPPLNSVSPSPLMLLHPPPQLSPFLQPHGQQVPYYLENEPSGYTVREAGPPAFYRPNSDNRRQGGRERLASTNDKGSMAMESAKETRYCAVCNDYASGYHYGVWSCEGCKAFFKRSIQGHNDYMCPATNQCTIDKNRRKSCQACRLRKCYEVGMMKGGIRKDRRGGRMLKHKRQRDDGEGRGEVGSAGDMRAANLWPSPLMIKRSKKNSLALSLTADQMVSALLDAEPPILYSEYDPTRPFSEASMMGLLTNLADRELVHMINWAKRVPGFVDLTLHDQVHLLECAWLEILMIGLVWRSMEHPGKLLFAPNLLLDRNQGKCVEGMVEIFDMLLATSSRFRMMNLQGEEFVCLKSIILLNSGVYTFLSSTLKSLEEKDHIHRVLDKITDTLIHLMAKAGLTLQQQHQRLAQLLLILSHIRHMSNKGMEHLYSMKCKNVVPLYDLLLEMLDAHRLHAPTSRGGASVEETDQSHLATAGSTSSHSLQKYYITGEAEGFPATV
# Chain of Estrogen receptor (Homo sapiens) + Estrogen receptor beta (Homo sapiens) (Q92731 whole entry, looked up, the tested form may be a part): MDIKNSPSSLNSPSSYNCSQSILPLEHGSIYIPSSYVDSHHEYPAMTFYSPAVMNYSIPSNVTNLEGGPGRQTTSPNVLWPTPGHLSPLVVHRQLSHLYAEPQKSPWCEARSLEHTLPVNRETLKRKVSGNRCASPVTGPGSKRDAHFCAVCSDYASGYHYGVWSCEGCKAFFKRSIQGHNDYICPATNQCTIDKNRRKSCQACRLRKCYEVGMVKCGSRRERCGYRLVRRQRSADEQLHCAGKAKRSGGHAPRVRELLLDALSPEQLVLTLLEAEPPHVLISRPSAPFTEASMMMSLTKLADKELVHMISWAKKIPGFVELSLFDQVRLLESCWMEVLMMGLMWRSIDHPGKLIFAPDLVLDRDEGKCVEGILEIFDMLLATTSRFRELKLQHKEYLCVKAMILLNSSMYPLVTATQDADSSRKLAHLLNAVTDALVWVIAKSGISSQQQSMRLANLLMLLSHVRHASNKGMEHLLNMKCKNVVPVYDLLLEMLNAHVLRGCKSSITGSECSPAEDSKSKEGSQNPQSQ
# Chain of Muscarinic acetylcholine receptor M2 (Homo sapiens) (P08172 whole entry, looked up): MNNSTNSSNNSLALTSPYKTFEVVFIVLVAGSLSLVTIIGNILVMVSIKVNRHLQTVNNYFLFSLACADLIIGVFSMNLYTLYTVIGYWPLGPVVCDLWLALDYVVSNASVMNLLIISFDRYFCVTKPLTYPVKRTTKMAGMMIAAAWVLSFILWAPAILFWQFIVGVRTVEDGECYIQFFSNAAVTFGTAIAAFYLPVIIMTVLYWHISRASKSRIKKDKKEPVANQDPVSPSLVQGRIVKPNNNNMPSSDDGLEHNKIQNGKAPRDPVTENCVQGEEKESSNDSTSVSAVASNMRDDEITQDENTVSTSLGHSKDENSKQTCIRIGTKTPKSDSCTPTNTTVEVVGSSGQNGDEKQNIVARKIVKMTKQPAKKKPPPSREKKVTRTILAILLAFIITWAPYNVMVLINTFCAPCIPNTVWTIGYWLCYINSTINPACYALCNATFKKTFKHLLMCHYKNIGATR
# Chain of sheep Cyclooxygenase-1 (Cox1), PTGS1 (gene 443551) (P05979 whole entry, looked up): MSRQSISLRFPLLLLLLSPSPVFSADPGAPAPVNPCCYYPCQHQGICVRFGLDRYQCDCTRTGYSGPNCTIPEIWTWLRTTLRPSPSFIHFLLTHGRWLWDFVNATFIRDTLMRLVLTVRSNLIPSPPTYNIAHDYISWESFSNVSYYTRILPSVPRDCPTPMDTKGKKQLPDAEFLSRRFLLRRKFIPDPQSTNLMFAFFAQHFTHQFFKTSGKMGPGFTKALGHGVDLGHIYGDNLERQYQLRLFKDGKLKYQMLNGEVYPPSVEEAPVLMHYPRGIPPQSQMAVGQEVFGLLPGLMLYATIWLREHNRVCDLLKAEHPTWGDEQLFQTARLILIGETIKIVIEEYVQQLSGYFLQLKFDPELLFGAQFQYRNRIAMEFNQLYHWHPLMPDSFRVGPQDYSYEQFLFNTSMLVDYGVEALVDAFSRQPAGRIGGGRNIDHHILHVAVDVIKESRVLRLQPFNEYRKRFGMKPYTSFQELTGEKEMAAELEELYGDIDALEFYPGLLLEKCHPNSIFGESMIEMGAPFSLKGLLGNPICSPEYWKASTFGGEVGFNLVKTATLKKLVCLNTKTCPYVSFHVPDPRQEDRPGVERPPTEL
# Chain of human Thyroid Receptor Alpha (TRa), THRA (gene 7067) (P10827 whole entry, looked up): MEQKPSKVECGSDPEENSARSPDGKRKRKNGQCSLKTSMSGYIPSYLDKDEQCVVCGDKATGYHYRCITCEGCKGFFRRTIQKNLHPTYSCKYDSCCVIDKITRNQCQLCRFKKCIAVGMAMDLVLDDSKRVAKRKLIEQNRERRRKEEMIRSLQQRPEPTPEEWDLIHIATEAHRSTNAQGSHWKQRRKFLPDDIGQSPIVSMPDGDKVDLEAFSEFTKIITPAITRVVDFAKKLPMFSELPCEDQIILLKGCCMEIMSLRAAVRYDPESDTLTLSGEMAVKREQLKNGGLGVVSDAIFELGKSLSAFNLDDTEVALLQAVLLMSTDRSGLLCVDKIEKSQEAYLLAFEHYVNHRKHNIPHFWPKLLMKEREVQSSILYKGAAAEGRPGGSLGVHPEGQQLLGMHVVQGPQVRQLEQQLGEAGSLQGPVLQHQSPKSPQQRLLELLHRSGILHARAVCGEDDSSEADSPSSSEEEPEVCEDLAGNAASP
# Chain of human Matrix Metalloproteinase-9 (MMP9), MMP9 (gene 4318) (P14780 whole entry, looked up): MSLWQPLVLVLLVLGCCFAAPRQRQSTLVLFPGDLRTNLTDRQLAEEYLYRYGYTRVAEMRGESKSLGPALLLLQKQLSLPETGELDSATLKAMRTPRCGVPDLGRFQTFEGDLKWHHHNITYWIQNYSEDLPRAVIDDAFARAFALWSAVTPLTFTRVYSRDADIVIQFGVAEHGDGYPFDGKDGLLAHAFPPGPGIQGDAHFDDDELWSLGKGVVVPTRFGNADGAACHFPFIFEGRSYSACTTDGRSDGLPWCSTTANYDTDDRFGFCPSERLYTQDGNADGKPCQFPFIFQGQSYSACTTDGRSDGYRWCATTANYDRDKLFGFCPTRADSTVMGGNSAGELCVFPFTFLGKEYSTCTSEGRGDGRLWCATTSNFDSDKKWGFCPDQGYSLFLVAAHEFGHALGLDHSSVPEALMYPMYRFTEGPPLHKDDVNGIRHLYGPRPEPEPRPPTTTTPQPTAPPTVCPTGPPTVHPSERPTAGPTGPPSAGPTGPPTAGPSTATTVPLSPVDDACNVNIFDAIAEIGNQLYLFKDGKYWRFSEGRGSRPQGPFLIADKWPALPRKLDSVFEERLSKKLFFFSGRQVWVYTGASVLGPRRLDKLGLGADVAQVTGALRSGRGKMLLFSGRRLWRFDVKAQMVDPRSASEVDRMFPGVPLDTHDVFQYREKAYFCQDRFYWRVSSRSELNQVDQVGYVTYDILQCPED
structure (smiles),measurement,setting,value
CC1=NN(c2cc(Cl)c(S(=O)(=O)O)cc2Cl)C(=O)C1N=Nc1ccc(S(=O)(=O)O)cc1 (configuration not stated),outcome,[1],inactive
CO[Si](CCCNCCN)(OC)OC,outcome,[2],inactive
same,outcome,[3],inactive
same,outcome,[4],inactive
same,outcome,AR (gene 367),inactive
same,outcome,[5],inactive
same,outcome,[6],inactive
same,outcome,[7],inactive
Clc1ccccn1,outcome,[8],inactive
CCCCCCC1CCC(=O)O1 (configuration not stated),outcome,[9],inactive
CN(C)c1ccc(C(c2ccccc2)c2ccc(N(C)C)cc2)cc1,outcome,[10],inactive
O=C(c1ccccc1)c1ccccc1O,outcome,[2],inactive
same,outcome,[3],inactive
same,outcome,[4],inactive
same,outcome,AR (gene 367),inactive
same,outcome,[5],inactive
same,outcome,[6],inactive
same,outcome,[7],inactive
Cc1cc(C)c(S(=O)(=O)O)cc1N=Nc1cc(S(=O)(=O)O)c2ccccc2c1O,outcome,[2],inactive
same,outcome,[3],inactive
same,AC50,[1],29.5 µM (active)
same,outcome,[4],inactive
same,outcome,AR (gene 367),inactive
same,outcome,[5],inactive
same,outcome,[6],inactive
same,outcome,[7],inactive
CCCCOC(=O)COc1ccc(Cl)cc1Cl,outcome,[11],inactive
COC(=O)c1ccccc1,outcome,[12],inactive
CCOC(=O)c1ccccc1,outcome,[9],inactive
N#CCN(CC#N)CCN(CC#N)CC#N,outcome,[12],inactive
CN(C)Cc1cc(C(C)(C)C)c(O)c(C(C)(C)C)c1,outcome,[13],inactive
same,outcome,[14],inactive
same,outcome,KRT18 (gene 3875),inactive
same,outcome,[15],inactive
same,outcome,[16],inactive
same,outcome,[17],inactive
same,outcome,[18],inactive
CC[N+](CC)(CC(=O)Nc1c(C)cccc1C)Cc1ccccc1 (tested in a mixture with another compound),outcome,[13],inactive
same,outcome,[14],inactive
same,outcome,KRT18 (gene 3875),inactive
same,outcome,[15],inactive
same,outcome,[16],inactive
same,outcome,[17],inactive
same,outcome,[18],inactive
C=C1CC[C@H]2C[C@@H]1C2(C)C,outcome,[9],inactive
same,outcome,[1],inactive
CC(C)CC(=O)O,AC50,[12],25 µM (active)
CCC(C)(CCC(C)C)C(=O)O (configuration not stated),AC50,[10],2.32 µM (active)
Cc1cc(O)cc(C)c1Cl,outcome,[11],inactive
CC[N+](CC)(CC(=O)Nc1c(C)cccc1C)Cc1ccccc1,AC50,[8],0.419 µM (active)
CCO[Si](OCC)(OCC)c1ccccc1,AC50,[10],1.37 µM (active)
CN(C)CCC(c1ccc(Cl)cc1)c1ccccn1 (configuration not stated),AC50,[8],10.3 µM (active)
O=C(O)c1ccccc1C(=O)O,outcome,[11],inactive
COc1ccc(C(=O)c2ccccc2O)c(O)c1,outcome,[13],inactive
same,outcome,[14],inactive
same,outcome,KRT18 (gene 3875),inactive
same,outcome,[15],inactive
same,outcome,[16],inactive
same,outcome,[17],inactive
same,outcome,[18],inactive
CCCCC(CC)COC(=O)C=Cc1ccc(OC)cc1 (configuration not stated),outcome,[13],inactive
same,outcome,[14],inactive
same,outcome,KRT18 (gene 3875),inactive
same,outcome,[15],inactive
same,outcome,[16],inactive
same,AC50,[17],3.97 µM (active) and 6.38 µM (active)
same,AC50,[18],10.6 µM (active) and 20 µM (active)

# Reference: PubChem BioAssay (EPA / NIEHS)
